HePTP inhibitor: human HePTP phosphatase inhibition. P35236. recombinant HePTP phosphatase activity, OD absorbance. inhibition, % at 20 µM. actives 0.64% (n = 110,000). AID 521; in the data active means inhibition above about 50%;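 further: plate controls were vehicle for no effect and reference inhibitor for full effect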
Target sequence (P35236 whole entry, looked up): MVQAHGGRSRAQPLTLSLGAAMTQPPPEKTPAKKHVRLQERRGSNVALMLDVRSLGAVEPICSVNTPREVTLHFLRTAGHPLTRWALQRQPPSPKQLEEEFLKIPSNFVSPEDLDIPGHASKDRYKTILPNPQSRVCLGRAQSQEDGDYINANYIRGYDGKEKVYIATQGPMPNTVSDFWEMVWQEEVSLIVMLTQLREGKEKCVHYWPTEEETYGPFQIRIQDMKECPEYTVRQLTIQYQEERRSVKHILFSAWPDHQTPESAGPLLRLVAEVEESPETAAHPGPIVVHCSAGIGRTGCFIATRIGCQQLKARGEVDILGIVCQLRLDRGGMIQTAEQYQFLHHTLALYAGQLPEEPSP
PLAP activator: human PLAP activation. P05187. purified PLAP enzyme, luminescent substrate read-out; hits give high values. activation fold at 20 µM. actives 1.2% (n = 96,000); in the data active means activation fold above about 2
Mac1 fbg enh: CD11b/CD18-fibrinogen binding enhancement; K562 CD11b/CD18 adhesion to fibrinogen, ATPlite luminescence; P05107+P11215; actives 0.07% (n = 93,000); activation, % at 10 µM;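 active means 10 µM primary screen giving 50% or more activity, confirmed by 40% or more on retest at that dose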
CD11b adhes inh: inhibitors of human CD11b/CD18 binding to fibrinogen; P05107+P11215; inhibition, % at 10 µM; actives 0.54% (n = 93,000); K562 CD11b/CD18 adhesion to fibrinogen, ATPlite luminescence; Mn2+ added to activate the integrin;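 active means primary inhibition of 50% or more at 10 µM, then 40% or more on retest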
* hit, by the source's call; . = no result shown. Rows were chosen to be rich in hits. Some 1.5% of all compounds tested hit in one or more screens of this group.

SMILES | HePTP inhibitor | PLAP activator | Mac1 fbg enh | CD11b adhes inh
COc1cc(CN2CCN(Cc3ccccn3)CC2)cc(OC)c1OC | 7 | . | . | .
COc1ccc(S(=O)(=O)NNC(=O)c2ccc([N+](=O)[O-])cc2)cc1 | 7 | . | . | .
Cc1onc(-c2c(Cl)cccc2Cl)c1C(=O)Nc1nc(-c2ccc3ccccc3c2)cs1 | -12 | . | . | .
Cc1cc(C(F)(F)F)nn1CC(=O)NNC(=S)Nc1ccc(Cl)cc1 | . | 1.2 | -4 | 9
COc1cccc(NC(=O)[C@@H]2CCCN2C(=O)C2CCN(S(=O)(=O)c3ccc(C)cc3)CC2)c1 | -6 | 2* | -1 | 2
Cc1nnc(NC(=O)c2cc(-c3ccc(Cl)cc3)nc3ccccc23)s1 | -11 | . | . | .
Cc1nc(Nc2nc(O)cc(=O)[nH]2)nc2c(C)cccc12 | 103* | . | . | .
O=C(CN1CCC(c2nc3ccccc3s2)CC1)NCc1cccs1 | 4 | 1.6 | -8 | 100*
COc1ccccc1C1/C(=C(\O)c2ccc(Cl)cc2)C(=O)C(=O)N1CCCCCC(=O)O (centres undefined) | -1 | . | . | .
Cc1occc1C(=O)Nc1ccc(I)cc1C(=O)O | 7 | . | . | .
NC1=NC(=O)/C(=C/c2ccc(-c3ccc([N+](=O)[O-])cc3Br)o2)S1 | 100* | . | . | .
O=C(/C=C/c1ccco1)Nc1cc(Cl)ccc1C(=O)O | 102* | . | . | .
Clc1cccc(CSc2nc3ccncc3[nH]2)c1 | . | 2.4* | 2 | 17
COC(=O)COc1ccc(S(=O)(=O)NCc2ccncc2)cc1 | 9 | 1 | -4 | 80*
Oc1ccc(Br)cc1C=NCc1ccco1 | 8 | . | . | .
O=C1NC(=S)N/C1=C/c1ccc(-c2cc(C(=O)O)ccc2Cl)o1 | 104* | . | . | .
O=C1c2cccc3c(O)ccc(c23)C(=O)N1Cc1ccccc1 | . | 0.8 | -3 | 66*
Cn1c(-c2ccccc2)cnc1SCc1nc2ccccc2c(=O)[nH]1 | 11 | 2.5* | 0 | -17
Cc1ccc(N2NC(=O)/C(=C\c3ccco3)C2=O)cc1C | -8 | . | . | .
O=C1NN(c2cccc(Cl)c2)C(=O)/C1=C\c1ccc(F)cc1 | 9 | . | . | .
O=C1NC(=S)NC(=O)C1=Cc1cc(Br)c(Sc2ccc(Cl)cc2)o1 | 76* | . | . | .
Cc1[nH]c2ccccc2c1/C=C/c1nc2ccccc2c(=O)n1-c1ccc([N+](=O)[O-])cc1 | 10 | . | 52 | -13
COc1ccc(N2C(=O)CC(N3CCN(C(c4ccccc4)c4ccc(Cl)cc4)CC3)C2=O)cc1 (centres undefined) | 105* | . | . | .
COc1ccc(C(O)c2nc3ccccc3n2C)cc1OC (centres undefined) | 4 | 1 | -6 | 39
O=C(CN1C(=O)/C(=C\c2ccccc2F)SC1=S)Nc1ccc(C(=O)O)cc1 | 53* | . | . | .
SMILES | HePTP inhibitor | PLAP activator | Mac1 fbg enh | CD11b adhes inh
O=C1N=c2ccccc2=C1N=Nc1nc(O)c(-c2c(O)[nH]c3ccccc23)s1 | 66* | . | . | .
COc1ccc(S(=O)(=O)NNC(=O)c2cc3cc4ccccc4nc3s2)cc1 | . | 2* | 1 | 9
Cc1ccccc1NC1CC(C)N(C(=O)c2ccccc2)c2c(C)cccc21 (centres undefined) | 103* | . | . | .
O=C1CC(c2ccco2)CC(O)=C1C=Nc1cc(Cl)ccc1O (centres undefined) | 7 | 2.5* | -2 | -7
CN(C)c1cc(N/N=C/c2cccc(O)c2)nc(N(C)C)n1 | -4 | . | . | .
Cc1c(Cl)cccc1NC(=O)c1cc2c(C)nn(-c3ccccc3)c2s1 | 3 | . | . | .
O=C(CC1S/C(=N\N=C\c2ccccc2)NC1=O)Nc1ccc(C(=O)O)cc1 (centres undefined) | 104* | . | . | .
COC(=O)c1cc(C(=O)N2CCCC(C)C2)cc([N+](=O)[O-])c1 (centres undefined) | -7 | . | . | .
CCC1Oc2ccc(C)cc2N(CC(=O)NCC2COc3ccccc3O2)C1=O (centres undefined) | . | 1.5 | 2 | 4
CCCC(=Nc1ccc(OC)cc1)C1=C(O)CC(C)(C)CC1=O | -12 | . | . | .
O=C1/C(=C\c2ccc(-c3ccc([N+](=O)[O-])cc3)o2)SC(=S)N1c1ccc(O)cc1 | -6 | . | . | .
CC(C)c1ccc(-c2cc(C(=O)N3N=C(C(F)F)CC3(O)C(F)F)c3ccccc3n2)cc1 (centres undefined) | . | 2.1* | -4 | 78*
CC1(C)NC(=O)N(CC(O)COc2cccc(F)c2)C1=O (centres undefined) | 0 | 1 | 4 | 5
CCOC(=O)C1=C(C)N=c2s/c(=C\c3cccs3)c(=O)n2C1c1ccc(OC)cc1 (centres undefined) | 7 | . | . | .
O=C(COc1ccc(-c2ccccc2)cc1)NCc1ccco1 | 7 | . | . | .
CCCOc1ccc(Cn2cnc3ccccc32)cc1 | 2 | 0.9 | -8 | 89*
CCN1CCN(C(=O)Nc2ccc(Cc3ccc(NC(=O)N4CCN(CC)CC4)cc3)cc2)CC1 | -14 | 2* | -3 | -3
Cc1ccccc1NC(=O)c1c(C)[nH]c(=S)c(C#N)c1-c1cccc(F)c1 | -6 | . | . | .
Cc1[nH]n(-c2ccccc2)c(=O)c1/C=N/NC(=O)CSCc1ccc(Cl)cc1 | -6 | . | . | .
Cc1ccc(-c2ccc(OCC(=O)Nc3ccccc3C(F)(F)F)cc2)cc1 | -8 | . | . | .
CCn1c(-c2ccc3[nH]c(C)c(C)c3c2)n[nH]c1=S | 6 | 2.1* | -2 | 17
Cc1cc(C)c(N2C(=O)NC(=O)/C(=C/c3ccc([N+](=O)[O-])o3)C2=O)c(C)c1 | 76* | . | . | .
Cc1ccc(Cl)cc1NC(=O)CC(O)(C(F)(F)F)C(F)(F)F | 2 | 0.9 | -10 | 98*
Cc1ccc(C)c(S(=O)(=O)/N=C2\C=CC(=O)c3ccccc32)c1 | -1 | . | . | .
Cc1cccc(Oc2coc3cc(OC(=O)c4cc5ccccc5oc4=O)ccc3c2=O)c1 | . | 0.9 | 53* | -11
SMILES | HePTP inhibitor | PLAP activator | Mac1 fbg enh | CD11b adhes inh
COc1ccc(OC)c(N2CC(O)=C(c3nc4ccccc4s3)C2=N)c1 | . | 2* | . | .
CCCCCOc1ccc(CSC(=N)N)cc1[N+](=O)[O-] | . | 0.7 | -3 | 4
C/C(=N\NC(=O)c1ccccn1)c1ccc([N+](=O)[O-])cc1 | -4 | . | . | .
CN(C)C1=C(C#N)C(C2CCCCC2=O)c2c(c3ccccc3n2C)N1c1ccc([N+](=O)[O-])cc1 (centres undefined) | 104* | . | . | .
O=C(NC1CCCC1)c1sc(=S)n2c1[nH]c(=O)c1ccccc12 | -4 | 1.1 | -8 | 95*
CCOC(=O)C1=C(CSc2n[nH]c(N)n2)NC(=O)NC1C (centres undefined) | -4 | 2.4* | -1 | -6
